# High-throughput results from PubChem BioAssay.
# GPR151 ag: activates the human receptor GPR151. 1% of 650,000 active. AID 1508602. PathHunter beta-arrestin GPR151 cells, luminescence. activation, % at 11.2 µM; in the data active = activation above about 4.9%;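 note: 0% = median of compound wells and 100% = cells with positive control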
# MITF primary: blocks human microphthalmia-associated transcription factor; AlphaScreen MITF homodimerization, bead proximity signal; inhibition, % at 2.6 µM; 0.91% of 650,000 active; in the data active = inhibition above about 50%;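 note: 0% = vehicle wells with protein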
# Target sequence (O75030 whole entry, looked up): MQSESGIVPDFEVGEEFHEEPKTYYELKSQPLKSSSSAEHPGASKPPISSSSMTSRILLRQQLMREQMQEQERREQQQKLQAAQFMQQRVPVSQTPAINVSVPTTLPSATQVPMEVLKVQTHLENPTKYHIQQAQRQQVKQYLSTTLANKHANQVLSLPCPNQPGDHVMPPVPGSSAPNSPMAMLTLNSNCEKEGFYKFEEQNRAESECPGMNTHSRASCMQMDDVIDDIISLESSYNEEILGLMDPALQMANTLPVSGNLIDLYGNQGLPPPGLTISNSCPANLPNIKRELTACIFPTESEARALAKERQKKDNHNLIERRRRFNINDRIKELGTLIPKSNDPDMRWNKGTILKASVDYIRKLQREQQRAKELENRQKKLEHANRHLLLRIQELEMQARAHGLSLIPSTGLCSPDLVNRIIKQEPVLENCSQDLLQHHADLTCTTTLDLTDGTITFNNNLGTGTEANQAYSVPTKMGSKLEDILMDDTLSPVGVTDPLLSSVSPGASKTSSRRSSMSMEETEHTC
# FBW7 activator: activators of human E3 ligase FBW7 | Q969H0 | AlphaScreen FBW7–phospho-cyclin E peptide binding, activator screen | normalized activity (activation), % at 26.1 µM | 0.13% of 650,000 active; in the data active = normalized activity above about 1.9%;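 note: purified mutant Fbw7 with reduced substrate affinity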
# TEAD-YAP inh: TEAD-YAP interaction inhibition. HEK-TIYL cells, TEAD-Gal4/YAP UAS-luciferase luminescence. inhibition, % at 9.12 µM. 1.4% of 640,000 active; in the data active = inhibition above about 32%;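 note: 0% = median of test compound wells and 100% = reference inhibitor wells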
# Active calls of the source: *; / = no result given. Sampled rows, rich in hits. Any-hit rate of the full collection: about 3.4%.
SMILES,GPR151 ag,MITF primary,FBW7 activator,TEAD-YAP inh
O=C(Cc1ccccc1)Nc1ccc(Br)cc1,0,0,0,-10
CC(C)(C)C(=O)/C=C(/N)c1ccccn1,0,-15,0,-7
Cn1cc(-c2ccnc(NC(=O)Cc3ccc(F)cc3)c2)cn1,1,-18,0,48*
NC(=O)c1cccc(Nc2ccc(N3CCOCC3)cc2)n1,-1,11,0,1
CN(C)c1ccc2c(c1)OC(N)=C(C#N)C2c1cccc(C(F)(F)F)c1 (stereo not drawn),0,-1,0,57*
O=C(Cc1cscn1)N1CCc2nnc(Cc3ccccc3)n2CC1,0,-6,0,-7
CCc1cc(-c2oncc2-c2ccc(Br)cc2)c(O)cc1OC,0,-3,0,55*
OCc1nc2ccc(Cc3ccc4nc(CO)[nH]c4c3)cc2[nH]1,4,3,0,14
CC(C)(C)c1ncn(-c2ccc(Nc3nccc(-c4cn[nH]c4)n3)cc2)n1,0,2,0,63*
CC(C)OC(=O)C1CC=CCC1C(=O)Nc1nccs1 (stereo not drawn),0,3,0,8
O=C(Nc1ccccc1)N1CCC2(CC1)NCCc1c2[nH]c2ccc(Cl)cc12,0,10,0,46*
Cc1ccc(C2C3=C(CCCC3=O)Nc3nc(SC(C)C)[nH]c(=O)c32)s1 (stereo not drawn),-2,23,0,-6
c1ccc(-n2cnc3c(NCc4nc5ccccc5[nH]4)nc(N4CCC(N5CCOCC5)CC4)nc32)cc1,-1,8,0,44*
COc1ccccc1CNc1cc(C)ccc1OC,0,62*,0,-2
O=C(NN=C1CCCC1)c1n[nH]c2c1CCC2,1,5,0,64*
COc1cc(/C=C2\SC(N3CCOCC3)=NC2=O)ccc1O,-2,-4,0,54*
COc1ccccc1N1CCN(Cc2cc(COC(C)C)c3cccnc3c2O)CC1,1,82*,-1,35*
CC(=O)Nc1ccc(Nc2nc(Nc3ccccn3)nc3c2ncn3-c2ccccc2)cc1,2,-17,0,56*
CC(C)(C)c1ccc(Oc2c(C(F)(F)F)oc3cc(OC(=O)c4cccs4)ccc3c2=O)cc1,0,-2,0,94*
CCOc1ccc(C(=O)n2nc(N)c3cc4cc(OC)ccc4nc32)cc1OCC,2,7,0,52*
COCC1CCCCN1C(=O)c1cc(COc2ccc3ncccc3c2)on1 (stereo not drawn),2,1,0,42*
Cc1cc2c(c(-c3nc4ccccc4s3)c1)OC(CNC(=O)Cn1nc(C)nc1C)C2 (stereo not drawn),0,0,0,10
O=C(N/N=C/C1CC2CCC1C2)c1ccc([N+](=O)[O-])cc1 (stereo not drawn),-1,14,0,10
Nn1c2ccccc2n2cc(-c3ccc(Cl)cc3)nc12,-6,4,1,56*
Cc1nnc(SC(=O)N2c3ccccc3Sc3ccccc32)s1,0,7,0,61*
SMILES,GPR151 ag,MITF primary,FBW7 activator,TEAD-YAP inh
C(=N\n1cnnc1)/c1ccc2c(c1)OCO2,-1,-1,0,-1
COc1ccc(C(=O)Nc2ccc(-c3cn4ccsc4n3)cc2)c(OC)c1,0,-5,2.0*,-15
CSc1ccccc1NC(=O)CNC(=O)c1c[nH]c2ccccc12,0,6,0,1
COc1ccc(-c2nsc3c(N4CCOCC4)ncnc23)cc1,0,-22,0,82*
CCC(C#CCN1CCOCC1)(CC)OC(C)=O,1,-10,0,9
CCCCOc1ccc(/C=c2/sc3ncnn3c2=O)cc1OCC,-2,6,0,1
CN1CCN(c2ccc(-c3cccc(C=O)c3)cn2)CC1,-5,9,0,-30
COc1ccc(-c2nsc3c(N4CCC(C(N)=O)CC4)ncnc23)cc1,-1,2,0,39*
O=C(Nc1ccc(N2CCOCC2)cc1)c1cccc(-n2nccc2NC(=O)c2ccc(-c3ccccc3)o2)c1,-1,-7,0,4
c1ccc(N2CCN(c3nc(Nc4ccc(N5CCOCC5)cc4)c4ncn(-c5ccsc5)c4n3)CC2)nc1,0,20,0,38*
CCCC(=O)Oc1c(Sc2ccccc2[N+](=O)[O-])c(C)nn1C(C)(C)C,1,-14,0,34*
O=C(Nc1noc2ncccc12)c1ccccc1F,-3,-5,0,83*
Cc1ccc(NC(=O)c2cc(S(=O)(=O)N3CCCCC3)ccc2F)cc1Cl,0,7,1,-9
Cc1cccc(C(=O)Nc2sc3c(c2C(=O)O)CCCC3)c1,-6,0,0,70*
CN1CCN(C(=O)c2ccc(-c3nc(NCc4nc5ccccc5[nH]4)c4ncn(C5CCCCC5)c4n3)cc2)CC1,0,15,0,5
Cn1c(-c2ccccc2)c(C(C[N+](=O)[O-])c2ccco2)c2ccccc21 (stereo not drawn),1,11,0,54*
CCN(CC)C(=O)C1CCCN(c2nc(NCCN3CCOCC3)c3ncn(-c4ccsc4)c3n2)C1 (stereo not drawn),1,12,0,36*
COc1ccccc1N=c1scc(-c2ccc(OC)c(OC)c2)n1CCCO,1,11,0,42*
O=C(CSc1nnnn1-c1cccc2ccccc12)c1ccc(Cl)cc1Cl,0,12,0,2
Cc1[nH]c2ccc(-c3nnc(SCC(=O)Nc4cccc([N+](=O)[O-])c4)n3-c3ccccc3)cc2c1C,1,17,2.4*,2
CCOC(=O)CN1c2ccccc2NC1C(C#N)c1ccc(OC)cc1 (stereo not drawn),-2,0,0,36*
O=C(CCN1C(=O)C2C3C=CC(C3)C2C1=O)N1CCN(c2ccccc2Cl)CC1 (stereo not drawn),1,0,0,-15
COc1cc(-c2[nH]nc3c2C(c2ccccc2Br)C(C#N)=C(N)O3)cc(OC)c1OC (stereo not drawn),0,-3,0,36*
O=C(c1ccc2c(c1)N(Cc1ccccc1)C(=O)CS2)N1CCOCC1,0,0,0,11
CCc1ccc(NC(=O)Cn2cnc3sc4c(c3c2=O)CCCC4)cc1,0,1,0,9
CC(=O)Nc1nnc(SCC(=O)Nc2ccc(N3CCCCC3)cc2)s1,0,12,0,11
COc1ccc(C2/C(=C(/O)c3ccc(F)cc3)C(=O)C(=O)N2CCN(C)C)cc1OC (stereo not drawn),0,4,0,-17
COCCNC(=S)N/N=C/c1ccc(O)c(O)c1O,0,107*,-1,5
O=C(Nc1ccc(Br)cc1)c1ccc(F)c(S(=O)(=O)NCc2cccs2)c1,0,7,0,60*
